# Bioassay records: PubChem, University of Kansas High Throughput Screening Laboratory
# This is one part of a sample in which hits are shown more often than they occur.
# Pf apPOL inh = Pf-apPOL DNA polymerase inhibition. actives 0.25% (n = 210,000). inhibition, % at 10 µM. Recombinant Pf-apPOL, molecular beacon fluorescence, 1.5 h. AID 1794808
# mHTT CaM bind = mHTT-calmodulin interaction abrogation | P42858 | AlphaScreen His-mHTT/GST-CaM binding, luminescence | inhibition, % at 15 µM | actives 3.6% (n = 190,000);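 also: 0% = both proteins with DMSO and 100% = one protein alone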
# Target sequence (P42858 whole entry, looked up, stated change not applied): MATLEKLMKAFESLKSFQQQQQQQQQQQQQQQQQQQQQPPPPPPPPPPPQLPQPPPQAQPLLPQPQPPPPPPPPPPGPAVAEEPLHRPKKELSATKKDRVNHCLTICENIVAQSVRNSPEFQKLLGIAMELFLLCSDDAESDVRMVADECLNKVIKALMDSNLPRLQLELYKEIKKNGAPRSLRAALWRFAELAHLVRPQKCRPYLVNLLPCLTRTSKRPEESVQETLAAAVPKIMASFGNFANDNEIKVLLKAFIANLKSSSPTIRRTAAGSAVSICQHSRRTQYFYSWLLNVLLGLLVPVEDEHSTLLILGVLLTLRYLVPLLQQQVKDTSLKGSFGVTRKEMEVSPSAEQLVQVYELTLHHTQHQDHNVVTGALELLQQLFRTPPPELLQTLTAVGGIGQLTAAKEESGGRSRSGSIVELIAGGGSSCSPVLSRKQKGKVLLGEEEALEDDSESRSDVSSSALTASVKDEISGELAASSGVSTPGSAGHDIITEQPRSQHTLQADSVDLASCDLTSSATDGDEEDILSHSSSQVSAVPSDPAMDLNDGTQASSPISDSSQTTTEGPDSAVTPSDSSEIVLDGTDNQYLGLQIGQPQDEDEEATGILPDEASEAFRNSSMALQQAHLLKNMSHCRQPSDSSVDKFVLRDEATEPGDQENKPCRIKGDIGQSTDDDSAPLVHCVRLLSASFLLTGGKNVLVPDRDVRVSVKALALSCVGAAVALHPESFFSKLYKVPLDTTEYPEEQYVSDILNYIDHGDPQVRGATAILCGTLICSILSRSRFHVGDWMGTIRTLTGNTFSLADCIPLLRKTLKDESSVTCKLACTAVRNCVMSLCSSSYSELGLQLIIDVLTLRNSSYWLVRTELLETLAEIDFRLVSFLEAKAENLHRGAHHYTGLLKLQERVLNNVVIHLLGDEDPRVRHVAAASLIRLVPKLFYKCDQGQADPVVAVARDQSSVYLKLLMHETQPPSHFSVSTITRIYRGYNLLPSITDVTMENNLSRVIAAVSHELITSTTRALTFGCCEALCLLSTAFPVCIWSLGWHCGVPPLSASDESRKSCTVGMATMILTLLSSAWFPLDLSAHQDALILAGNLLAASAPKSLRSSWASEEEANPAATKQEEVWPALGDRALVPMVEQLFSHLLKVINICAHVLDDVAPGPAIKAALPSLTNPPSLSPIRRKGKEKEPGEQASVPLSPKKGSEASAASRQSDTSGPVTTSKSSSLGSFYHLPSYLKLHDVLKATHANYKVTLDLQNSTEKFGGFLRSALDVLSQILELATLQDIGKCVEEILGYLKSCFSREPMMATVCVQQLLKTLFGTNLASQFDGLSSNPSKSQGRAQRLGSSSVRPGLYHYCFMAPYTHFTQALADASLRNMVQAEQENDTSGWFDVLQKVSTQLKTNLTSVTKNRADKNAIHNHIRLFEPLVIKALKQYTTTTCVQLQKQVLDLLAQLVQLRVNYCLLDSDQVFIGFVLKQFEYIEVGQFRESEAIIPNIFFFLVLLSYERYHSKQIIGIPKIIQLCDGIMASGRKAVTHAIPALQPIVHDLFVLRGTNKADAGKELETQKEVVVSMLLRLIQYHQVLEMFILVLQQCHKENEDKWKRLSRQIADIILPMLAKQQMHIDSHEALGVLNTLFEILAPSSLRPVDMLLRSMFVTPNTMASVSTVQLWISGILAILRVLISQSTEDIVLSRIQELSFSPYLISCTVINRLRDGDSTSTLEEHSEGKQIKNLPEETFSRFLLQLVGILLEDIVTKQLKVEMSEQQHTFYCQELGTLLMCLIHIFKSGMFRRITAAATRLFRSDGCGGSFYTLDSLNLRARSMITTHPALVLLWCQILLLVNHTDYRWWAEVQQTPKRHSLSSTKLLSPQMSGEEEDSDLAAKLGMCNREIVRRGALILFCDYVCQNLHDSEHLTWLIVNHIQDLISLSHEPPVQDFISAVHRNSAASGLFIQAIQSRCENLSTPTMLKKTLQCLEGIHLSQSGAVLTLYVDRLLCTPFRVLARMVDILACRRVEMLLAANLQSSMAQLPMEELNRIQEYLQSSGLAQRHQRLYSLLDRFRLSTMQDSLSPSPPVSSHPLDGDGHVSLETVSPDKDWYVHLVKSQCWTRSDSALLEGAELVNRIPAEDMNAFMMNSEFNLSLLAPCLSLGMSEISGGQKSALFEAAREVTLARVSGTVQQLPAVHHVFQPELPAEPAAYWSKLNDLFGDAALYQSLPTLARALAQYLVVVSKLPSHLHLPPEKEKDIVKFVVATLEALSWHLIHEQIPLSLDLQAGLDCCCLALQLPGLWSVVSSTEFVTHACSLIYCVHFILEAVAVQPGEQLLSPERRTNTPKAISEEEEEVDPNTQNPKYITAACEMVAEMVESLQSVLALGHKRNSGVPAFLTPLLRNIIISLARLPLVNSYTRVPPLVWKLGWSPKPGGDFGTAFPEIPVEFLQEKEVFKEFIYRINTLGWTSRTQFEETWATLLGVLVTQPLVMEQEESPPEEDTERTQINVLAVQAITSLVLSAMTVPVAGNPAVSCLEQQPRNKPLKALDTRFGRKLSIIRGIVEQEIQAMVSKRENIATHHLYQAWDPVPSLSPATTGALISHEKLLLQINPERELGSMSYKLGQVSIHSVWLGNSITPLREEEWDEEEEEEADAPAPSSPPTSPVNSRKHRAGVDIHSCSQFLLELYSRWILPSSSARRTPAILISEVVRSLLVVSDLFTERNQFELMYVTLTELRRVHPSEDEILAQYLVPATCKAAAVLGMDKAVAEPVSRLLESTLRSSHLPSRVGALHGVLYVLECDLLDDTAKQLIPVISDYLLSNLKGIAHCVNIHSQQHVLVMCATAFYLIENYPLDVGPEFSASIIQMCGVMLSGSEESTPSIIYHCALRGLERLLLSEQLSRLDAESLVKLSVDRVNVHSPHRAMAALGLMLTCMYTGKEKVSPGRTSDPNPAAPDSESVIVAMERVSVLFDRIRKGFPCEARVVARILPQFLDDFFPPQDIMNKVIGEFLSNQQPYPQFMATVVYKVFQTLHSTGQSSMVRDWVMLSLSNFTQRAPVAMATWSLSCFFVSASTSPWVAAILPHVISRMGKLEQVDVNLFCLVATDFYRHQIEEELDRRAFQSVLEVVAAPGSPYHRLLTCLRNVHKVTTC
# * marks the source's active call; other numbers are inactive results; · = no result given. Rule as the data show it: active = inhibition above about 50%; inactive = the rest.
SMILES,Pf apPOL inh,mHTT CaM bind
Clc1ccc(-c2cc3n(c2)CCn2cccc2-3)cc1Cl,-7,100*
COc1ccc(C(=O)N2CCCn3nc(-c4cccc(C)c4)cc3C2)cn1,-1,18
CCOc1ccc(C(=O)N2CC3CC2CC3NS(C)(=O)=O)cc1 (stereo unspecified),1,-4
CCCS(=O)(=O)N1CC(CN(C)C)C2(CCOCC2)C1 (stereo unspecified),-2,-6
O=C(CSc1nc2ccccc2[nH]1)c1ccc2c(c1)OCO2,-2,8
COc1cccc(NC(=O)c2c(F)c(F)c(C(=O)Nc3cccc(OC)c3)c(F)c2F)c1,2,-2
Cc1ccc(C2=NN(C(=O)CN3CCOCC3)C(c3ccccc3)C2)cc1C (stereo unspecified),-2,52*
CCOC(=O)c1cc(CC)sc1NC(=O)C(Cl)(Cl)Cl,0,·
O=[N+]([O-])c1ccc(C2Nc3cc(Br)ccc3C3C=CCC32)cc1 (stereo unspecified),·,40
O=C(Cc1cccs1)NCCOc1ccc2nnc(-c3ccc(F)cc3)n2n1,3,-4
CCOc1ccc(NC(=O)CSc2nc(C(F)(F)F)cc(=O)[nH]2)cc1,-7,-3
CCOc1cc(/C=C/c2ccc3cccc(O)c3n2)ccc1O,-7,48
CCOc1ccc(S(=O)(=O)N=C2C=C(Nc3ccc(O)cc3)C(=O)c3ccccc32)cc1,0,94*
O=C1N(Cc2cc(=O)n3ccccc3n2)c2ccccc2C12OCCCO2,-8,52*
COc1ccc(C(=O)CSc2nnc(-c3ccco3)n2-c2ccccc2)cc1,-1,6
CC(C)(C)n1nc2c(c1-n1cccc1)CN(C(=O)c1cc(-c3ccco3)[nH]n1)C2,82*,99*
Cc1ccnc(NC(c2ccccc2[N+](=O)[O-])c2ccc3cccnc3c2O)c1 (stereo unspecified),-3,100*
N#Cc1ccc(CN2CCCC2c2nc(-c3ccccc3)n[nH]2)cc1 (stereo unspecified),-6,2
O=C(c1ccc(-c2ccc(C3CCCCC3)cc2)nc1)N1CCOCC1,-2,-4
Cc1ccc(-c2nc3ncccn3c2Nc2c(C)cccc2C)o1,-6,10
O=C(O)c1ccc(Nc2cc(N3CCOCC3)c3noc4c3c2C(=O)c2ccccc2-4)cc1,-3,55*
O=C(NCCc1ccccc1)C(=O)NCc1cccnc1,0,-26
CCCN1COc2ccc3c(=O)c(-c4ccc(Cl)cc4)coc3c2C1,-39,7
COc1ccc2c(c1)CN(c1ccc(Br)cc1)CO2,-4,46
Oc1ccc(-c2csc(-c3ccccc3)n2)cc1O,0,26
SMILES,Pf apPOL inh,mHTT CaM bind
CN(CC(O)COCc1ccccc1)C1CCCCC1 (stereo unspecified),-4,-4
Cc1ccc(NC(=O)Nc2nc(C(=O)Nc3ccc4c(c3)OCO4)cs2)cc1,4,-3
CCN1C(=O)C2(SCCN2C(=O)c2cccc(F)c2)c2cc(F)ccc21 (stereo unspecified),8,56*
O=[N+]([O-])c1cccc(-c2csc(=Nc3ccccc3)n2-c2ccccc2)c1,-10,·
O=C(Nc1nccn(-c2ccc(F)c(Cl)c2)c1=O)c1cccc(F)c1,-1,2
CCN(CC)CCN1C(=O)C(O)=C(C(=O)c2cccs2)C1c1cc(OC)c(OC)c(OC)c1 (stereo unspecified),-27,2
CCOc1ccccc1NC(=O)N1CCN(c2cc(OC)nc(OC)n2)CC1,-1,-4
COc1ccccc1CC(=O)N1CCC(c2nc(C(=O)N(C)C)c(C)o2)CC1,-2,-1
CCCCN(Cc1ccccc1)C(=O)Nc1c[nH]c2ccccc12,1,34
Fc1ccc(CN2CCCCC2c2nncn2CC2CC2)c(F)c1 (stereo unspecified),-3,3
COC(=O)/C=C/c1ccccc1S(=O)(=O)N(CCC(=O)OC)Cc1ccccc1,48,-1
CC(C)(C)NC(=O)NCCC1CCN(C(=O)NC2CCCCC2)CC1,-4,-4
O=[N+]([O-])c1cccc(S(=O)(=O)Nc2cccc(F)c2)c1,-6,12
O=C(Cc1cccs1)OCc1cc(-c2ccc(F)cc2F)on1,2,-99
CCCCNC(=O)C1CCCN(c2nnc3ccc(C(F)(F)F)cn23)C1 (stereo unspecified),-4,-2
CCN1CCC2(CC1)N=C(c1cc(Cl)ccc1O)CC(c1ccc(OC)cc1)N2 (stereo unspecified),-3,100*
CC1=CC(=O)C(Br)=CC1=NS(=O)(=O)c1ccc(C)cc1,-9,64*
c1ccc(CN2CCCC(c3nc(-c4cccnc4)n[nH]3)C2)nc1 (stereo unspecified),-23,99*
COc1ccc(-c2csc(Nc3ccc(C)c(C)c3)n2)cc1F,-5,52*
Cc1noc(C)c1C(=O)N1CCCC1c1cccc(F)c1 (stereo unspecified),0,-2
CCCC1c2cccn2CCN1C(=O)Nc1ccc(F)c(Cl)c1 (stereo unspecified),-2,83*
C=CS(=O)(=O)c1sc(Cl)c(N2CCOCC2)c1[N+](=O)[O-],-3,60*
C(=Nc1ccc(C23CC4CC(CC(C4)C2)C3)cc1)c1cccnc1,1,12
O=C(NCc1ccc(N2CCCCC2)nc1)c1cccc(Cl)c1,4,1
Fc1ccc(C2=NCCC(c3ccccc3)O2)cc1 (stereo unspecified),-10,51*
SMILES,Pf apPOL inh,mHTT CaM bind
CC(=O)COc1ccc2c(c1)OC(=CC=Cc1ccccc1)C2=O,7,88*
CCOc1ccc(CNS(=O)(=O)c2ccc3[nH]c4c(c3c2)CCCC4)cc1OC,0,59*
CCOc1ccc(N2C(=O)Nc3ccc(Br)cc3C2(O)C(=O)NC(C)C)cc1 (stereo unspecified),-7,7
COc1ccccc1N1CCN(CC(O)COc2ccccc2C(C)(C)C)CC1 (stereo unspecified),-2,19
c1ccc(-n2ncc3c2-c2[nH]c4ccccc4c2CC3)cc1,-5,93*
Nc1ccc(-c2nc3ccccc3n2CCOc2ccccc2)cc1,11,37
COc1ccc(NC(=O)N2CCN(C)c3ccccc32)cc1,-3,36
CCN1CCN(c2ncc3c(n2)CCN(CCc2ccccc2)C3)CC1,-7,97*
COc1cc(C)c(C)cc1S(=O)(=O)NCC1(CO)CC1,-4,-3
Cc1ccc(/C=C2/N=C(c3c(-c4ccccc4)noc3C)OC2=O)cc1,3,-2
O=C(c1cccs1)N1CCN(c2ccc3nnc(-c4ccco4)n3n2)CC1,1,56*
COc1ccc(OC)c(CN2CCc3nc(N4CCN(c5ccccn5)CC4)ncc3C2)c1,-2,50*
O=C1C(Nc2ccc(Br)cc2)=C(n2nnc3ccccc32)C(=O)c2ccccc21,-4,-3
COc1cc2ccccc2cc1C(=O)Nc1nnc(CCSc2ccccc2)o1,-4,-1
Cc1noc(-c2nn(C)c3c2CN(C(=O)Cc2ccc(Cl)cc2)CC3)n1,-1,3
COc1ccc(-c2cn3c(C(=O)NCc4cccs4)csc3n2)cc1,-3,10
O=C(Nc1c2c(nn1-c1ccccc1)CSC2)c1ccco1,-12,77*
CC(N=Cc1cc(Cl)cc(Cl)c1O)c1ccccc1 (stereo unspecified),4,25
Cc1ccc([N+](=O)[O-])c2c3c([nH]c12)C(=O)CCC3,83*,12
Cc1ccc(C(O)=C2C(=O)C(=O)N(CCCN(C)C)C2c2ccccc2F)cc1 (stereo unspecified),-9,-4
